Reference: PubChem BioAssay (EPA / NIEHS)
Inconclusive results are not listed. Active and inactive are the calls of the source. The calls were made as follows: active = hit-call score of the fitted dose curve at least 0.9, where 1 is the maximum; inconclusive = response in the unintended direction; inactive = score below 0.9.

target: zebrafish Thyroid Hormone Receptor alpha (TRa), thraa (gene 30670) (UniProt Q98867); assay: ATG_zfTRa_XSP2: Attagene TRANS-FACTORIAL Multi-Species (XSP1) HepG2 Assay for zebrafish Thyroid Hormone Receptor alpha (TRa) (AID 2283832);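 also: actives raise zebrafish TRa-Gal4 reporter transcript above DMSO baseline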
Procedure: ATG_XSP2_multi-species_TRANS is a cell-based, multiplexed assay created by modifying the existing Attagene TRANS-FACTORIAL system to include a panel of nuclear receptors from some or all the following species: human (Homo sapiens), mouse (Mus musculus), frog (Xenopus laevis), zebrafish (Danio rerio), chicken (Gallus gallus), and turtle (Chrysemys picta). The ECOTOX-FACTORIAL format uses HepG2, a human liver cell line, with measurements taken at 24 hours after chemical dosing in a 24-well plate. Xsp2 included 3 nM 6-alpha-fluorotestosterone and 1.5 nM norgestrel to stimulate the androgen receptor.ATG_zfTRa_XSP2 is one of 29 assay components measured or calculated from the ATG_XSP2_multi-species_TRANS assay. It is designed to make measurements of mRNA induction, a form of inducible reporter, as detected with fluorescence intensity signals by Reverse transcription polymerase chain reaction (RT-PCR) and Capillary electrophoresis technology.The assay endpoint ATG_zfTRa_XSP2 was analyzed in the positive analysis fitting direction relative to DMSO as the negative control and baseline of activity. Using a type of inducible reporter, measures of mRNA for gain-of-signal activity can be used to understand the reporter gene at the transcription factor-level as they relate to the gene TR. Furthermore, this assay endpoint can be referred to as a primary readout, because this assay has produced multiple assay endpoints where this one serves a reporter gene function. To generalize the intended target to other relatable targets, this assay endpoint is annotated to the nuclear receptor intended target family, where the subfamily is non-steroidal.
Human liver HepG2 cells are transiently transfected with multiple reporter transcription units (MRTUs) in 6-well plates using FuGene 6 reagent (Roche; 3 ml FuGene/1 mg DNA). The MRTU constructs are regulated by a cis-regulating element (promoter). […] A major difference between the CIS and TRANS system is that in CIS activities of endogenous TFs are measured, whereas the TRANS assay evaluates changes in activities of exogenous, chimeric NR-Gal4 proteins. […] At the end of 24 hour incubation, total RNA was isolated using TriZol reagent (Invitrogen). The isolated RNA is then reverse-transcribed using oligo(dT) primer and Mo-MLV reverse transcriptase (Invitrogen) with DNAse I (Ambion) treatment for 30 min. The one-tenth of the produced cDNA was amplified by PCR using Taq DNA polymerase (Invitrogen) and two reporter sequence-specific primers. The PCR products were fluorescently labeled by primer extension with 6-arboxyfluorescein (6-FAM) 5'-labeled reporter sequence-specific primer (2 min at 95 C, 20 s at 68 C and 10 min at 72 C) and these products were digested with 5U of HpaI (New England Biolabs) for 2h at 37 C. The fragments were purified using Qiaquick PCR columns (Qiagen), analyzed on an ABI 3130xL genetic analyzer (Applied Biosystems) with peak positions identified by using a set of X-rhodamine (ROX)-labeled MapMarker1000 molecular weight standards (BioVentures). The raw capillary electrophoresis data was processed using Attagraph software (Attagene).

Chain of zebrafish Thyroid Hormone Receptor alpha (TRa), thraa (gene 30670) (Q98867 whole entry, looked up, the tested form may be a part): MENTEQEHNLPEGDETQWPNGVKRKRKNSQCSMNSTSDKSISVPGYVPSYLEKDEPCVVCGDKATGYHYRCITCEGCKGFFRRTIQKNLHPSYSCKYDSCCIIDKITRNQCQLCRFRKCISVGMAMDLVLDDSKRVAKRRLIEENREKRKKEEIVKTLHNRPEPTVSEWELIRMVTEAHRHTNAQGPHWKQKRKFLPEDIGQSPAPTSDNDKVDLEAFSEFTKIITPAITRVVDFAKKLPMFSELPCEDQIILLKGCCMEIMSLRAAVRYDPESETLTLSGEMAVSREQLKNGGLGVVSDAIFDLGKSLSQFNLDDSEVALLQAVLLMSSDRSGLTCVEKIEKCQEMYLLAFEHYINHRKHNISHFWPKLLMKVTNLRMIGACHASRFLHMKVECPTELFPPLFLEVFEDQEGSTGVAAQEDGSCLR

Structure (SMILES) | outcome | AC50
CCCCNC(=O)OCC#CI | inactive | –
COC(=O)N(OC)c1ccccc1COc1ccn(-c2ccc(Cl)cc2)n1 | inactive | –
CO/C=C(/C(=O)OC)c1ccccc1Oc1cc(Oc2ccccc2C#N)ncn1 | inactive | –
C=CC1(C)OC(=O)N(c2cc(Cl)cc(Cl)c2)C1=O (configuration not stated) | – | 25.6 µM (active)
C#CCOS(=O)OC1CCCCC1Oc1ccc(C(C)(C)C)cc1 (configuration not stated) | – | 163 µM (active)
COP(=S)(OC)Oc1nc(Cl)c(Cl)cc1Cl | inactive | –
COc1ccc(C(c2ccc(OC)cc2)C(Cl)(Cl)Cl)cc1 | inactive | –
OC(c1ccc(Cl)cc1)(c1cncnc1)c1ccccc1Cl (configuration not stated) | inactive | –
CCCN(CCC)c1c([N+](=O)[O-])cc(S(N)(=O)=O)cc1[N+](=O)[O-] | – | 51.1 µM (active)
CCCCC(CC)COC(=O)c1ccccc1C(=O)OCC(CC)CCCC (configuration not stated) | inactive | –
CC(C)(C)c1ccc(CSc2cnn(C(C)(C)C)c(=O)c2Cl)cc1 | inactive | –
CCOP(=S)(OCC)SCn1c(=O)oc2cc(Cl)ccc21 | inactive | –
